Source: the supplement of paper PMC9117331
Where a name gives a salt, the structure may show the parent alone.

Columns and labels:
Conditions in all cases: 0.5 µM; time after treatment 48 h; PC9 signalome
PC9 [1] = experiment: AKT reporter activity score (signed KS statistic vs DMSO) (signed KS statistic (-1 to 1)); higher = stronger activation of the pathway reporter relative to DMSO
PC9 [2] = experiment: RAR reporter activity score (signed KS statistic vs DMSO) (signed KS statistic (-1 to 1)); higher = stronger activation of the pathway reporter relative to DMSO
PC9 [3] = experiment: PKC reporter activity score (signed KS statistic vs DMSO) (signed KS statistic (-1 to 1)); higher = stronger activation of the pathway reporter relative to DMSO
PC9 [4] = experiment: PKA reporter activity score (signed KS statistic vs DMSO) (signed KS statistic (-1 to 1)); higher = stronger activation of the pathway reporter relative to DMSO
PC9 [5] = experiment: p38 reporter activity score (signed KS statistic vs DMSO) (signed KS statistic (-1 to 1)); higher = stronger activation of the pathway reporter relative to DMSO
PC9 [6] = experiment: HIF reporter activity score (signed KS statistic vs DMSO) (signed KS statistic (-1 to 1)); higher = stronger activation of the pathway reporter relative to DMSO
PC9 [7] = experiment: ERK reporter activity score (signed KS statistic vs DMSO) (signed KS statistic (-1 to 1)); higher = stronger activation of the pathway reporter relative to DMSO
PC9 [8] = experiment: JNK reporter activity score (signed KS statistic vs DMSO) (signed KS statistic (-1 to 1)); higher = stronger activation of the pathway reporter relative to DMSO
PC9 [9] = experiment: WNT reporter activity score (signed KS statistic vs DMSO) (signed KS statistic (-1 to 1)); higher = stronger activation of the pathway reporter relative to DMSO
PC9 [10] = experiment: NFkB reporter activity score (signed KS statistic vs DMSO) (signed KS statistic (-1 to 1)); higher = stronger activation of the pathway reporter relative to DMSO
PC9 [11] = experiment: YAP/TAZ reporter activity score (signed KS statistic vs DMSO) (signed KS statistic (-1 to 1)); higher = stronger activation of the pathway reporter relative to DMSO

Row | Structure (SMILES) | AKT reporter activity score (PC9 [1]) | RAR reporter activity score (PC9 [2]) | PKC reporter activity score (PC9 [3]) | PKA reporter activity score (PC9 [4]) | p38 reporter activity score (PC9 [5]) | HIF reporter activity score (PC9 [6]) | ERK reporter activity score (PC9 [7]) | JNK reporter activity score (PC9 [8]) | WNT reporter activity score (PC9 [9]) | NFkB reporter activity score (PC9 [10]) | YAP/TAZ reporter activity score (PC9 [11])
1 | CN1CCN(c2nc(C3=C(c4c[nH]c5ccccc45)C(=O)NC3=O)c3ccccc3n2)CC1 [Sotrastaurin (AEB071)] | 0.195 | -0.104 | 0.0333 | 0.144 | 0.268 | 0.0348 | -0.0912 | 0.155 | 0.0742 | -0.26 | -0.0765
2 | CCN(CC)CCNC(=O)c1c(C)[nH]c(/C=C2\C(=O)Nc3ccc(F)cc32)c1C [Sunitinib Malate (Sutent)] | 0.076 | -0.28 | -0.0463 | 0.13 | 0.139 | -0.147 | 0.0665 | 0.0727 | -0.103 | -0.134 | -0.0629
3 | CC(C)n1nc(-c2cc3cc(O)ccc3[nH]2)c2c(N)ncnc21 | -0.0564 | -0.222 | -0.0669 | 0.116 | 0.0578 | -0.329 | -0.108 | -0.0693 | 0.0845 | 0.195 | 0.186
4 | CO[C@H]1C[C@@H]2CC[C@@H](C)[C@@](O)(O2)C(=O)C(=O)N2CCCC[C@H]2C(=O)O[C@H]([C@H](C)C[C@@H]2CC[C@@H](O)[C@H](OC)C2)CC(=O)[C@H](C)/C=C(\C)[C@@H](O)[C@@H](OC)C(=O)[C@H](C)C[C@H](C)/C=C/C=C/C=C/1C [Rapamycin (Sirolimus)] | 0.0788 | -0.291 | -0.0424 | 0.0838 | -0.0405 | -0.242 | 0.0931 | -0.0966 | 0.0535 | 0.0606 | 0.12
5 | C=CC(=O)Nc1cccc(Sc2nc(Nc3ccc(N4CCN(C)CC4)cc3)ncc2Cl)c1 | -0.364 | 0.467 | 0.0576 | -0.418 | -0.318 | 0.106 | -0.698 | 0.15 | 0.172 | 0.174 | 0.338
6 | Cn1cnc2c(F)c(Nc3ccc(Br)cc3Cl)c(C(=O)NOCCO)cc21 [AZD6244 (Selumetinib)] | 0.282 | -0.154 | -0.074 | -0.0961 | 0.0759 | -0.125 | -0.348 | 0.145 | 0.091 | 0.0644 | 0.164
7 | CCN1CCN(Cc2ccc(Nc3ncc(F)c(-c4cc(F)c5nc(C)n(C(C)C)c5c4)n3)nc2)CC1 | -0.454 | 0.2 | 0.128 | -0.473 | -0.118 | 0.484 | 0.0461 | 0.34 | 0.767 | 0.239 | 0.183
8 | O=C(NCCCNc1nc(Nc2cccc(NC(=O)N3CCCC3)c2)ncc1I)c1cccs1 | -0.261 | -0.0747 | 0.054 | -0.174 | 0.125 | -0.0537 | -0.0698 | -0.102 | -0.101 | 0.0689 | -0.0931
9 | COc1ccc(-c2cc3c(C)nc(N)nc3n([C@H]3CC[C@H](OCCO)CC3)c2=O)cn1 | -0.424 | 0.107 | -0.0883 | -0.172 | -0.364 | -0.153 | 0.0981 | -0.166 | 0.0844 | -0.0647 | 0.155
10 | C[C@H](NC(=O)Cc1cc(F)cc(F)c1)C(=O)N[C@@H]1C(=O)N(C)c2ccccc2-c2ccccc21 | -0.303 | 0.0626 | 0.0325 | -0.0914 | 0.0414 | -0.0336 | -0.123 | -0.138 | -0.0477 | -0.12 | -0.114
11 | C#CCC(Cc1cnc2nc(N)nc(N)c2n1)c1ccc(C(=O)N[C@@H](CCC(=O)O)C(=O)O)cc1 (stereo not given in full) [Pralatrexate(Folotyn)] | -0.334 | 0.231 | 0.0797 | -0.237 | -0.0729 | 0.149 | -0.257 | 0.0731 | 0.0527 | 0.0639 | 0.223
12 | CC(C)NC[C@@H](C(=O)N1CCN(c2ncnc3c2[C@H](C)C[C@H]3O)CC1)c1ccc(Cl)cc1 [Ipatasertib (GDC-0068)] | -0.688 | -0.297 | -0.0598 | 0.241 | -0.0739 | -0.228 | 0.0863 | -0.0989 | 0.0644 | 0.0919 | -0.0823
13 | COc1ncc(-c2ccc3nccc(-c4ccnnc4)c3c2)cc1NS(=O)(=O)c1ccc(F)cc1F | -0.778 | 0.43 | 0.0478 | -0.254 | -0.499 | 0.0783 | -0.33 | -0.305 | 0.123 | 0.192 | 0.18
14 | Cc1nc(NC(=O)N2CCC[C@H]2C(N)=O)sc1-c1ccnc(C(C)(C)C(F)(F)F)c1 [Alpelisib (BYL719)] | -0.308 | 0.0272 | -0.0493 | -0.0979 | 0.131 | -0.123 | 0.0754 | -0.0947 | 0.0988 | 0.0495 | -0.125
15 | Cn1c(=O)c(F)c(Nc2ccc(I)cc2F)c2c(=O)n(C[C@@H](O)CO)cnc21 | 0.104 | 0.28 | 0.0748 | -0.176 | 0.193 | 0.0238 | -0.525 | 0.245 | -0.0866 | 0.274 | 0.513
16 | COc1ccc(-c2ccc3c(N4CCOCC4)nc(N4C[C@@H](C)O[C@@H](C)C4)nc3n2)cc1CO | -0.124 | -0.302 | -0.0717 | -0.114 | -0.0964 | -0.246 | 0.079 | 0.0459 | 0.0519 | 0.0599 | -0.085
17 | CC(C)n1nc(-c2ccc3oc(N)nc3c2)c2c(N)ncnc21 | -0.075 | 0.0862 | 0.0627 | 0.217 | -0.392 | -0.124 | -0.188 | -0.194 | 0.164 | 0.0979 | 0.144

Row | Structure (SMILES) | AKT reporter activity score (PC9 [1]) | RAR reporter activity score (PC9 [2]) | PKC reporter activity score (PC9 [3]) | PKA reporter activity score (PC9 [4]) | p38 reporter activity score (PC9 [5]) | HIF reporter activity score (PC9 [6]) | ERK reporter activity score (PC9 [7]) | JNK reporter activity score (PC9 [8]) | WNT reporter activity score (PC9 [9]) | NFkB reporter activity score (PC9 [10]) | YAP/TAZ reporter activity score (PC9 [11])
18 | COc1cc2ncnc(Nc3ccc(F)c(Cl)c3)c2cc1OCCCN1CCOCC1 [Gefitinib (Iressa)] | -0.363 | 0.5 | 0.0998 | -0.3 | -0.282 | 0.136 | -0.664 | 0.166 | 0.25 | 0.184 | 0.4
19 | COc1cc2ncnc(Nc3ccc(F)c(Cl)c3)c2cc1NC(=O)/C=C/CN1CCCCC1 | -0.392 | 0.516 | 0.0863 | -0.547 | -0.404 | 0.138 | -0.698 | -0.159 | 0.343 | 0.23 | 0.338
20 | Cc1c(NC(=O)OC[C@@H]2COCCN2)cn2ncnc(Nc3ccc4c(cnn4Cc4cccc(F)c4)c3)c12 | -0.228 | 0.182 | 0.0831 | 0.0553 | -0.0763 | -0.136 | -0.29 | -0.0881 | 0.0831 | 0.0753 | 0.0967
21 | Cc1ccc([N+](=O)[O-])cc1S(=O)(=O)N(C)/N=C/c1cnc2ccc(Br)cn12 | -0.252 | 0.101 | 0.105 | -0.347 | -0.118 | 0.178 | -0.147 | 0.157 | 0.207 | 0.0772 | 0.169
22 | O=C(Nc1cc(C(F)(F)F)cc(C(F)(F)F)c1)c1cc(Cl)ccc1O | -0.694 | 0.372 | 0.146 | -0.27 | 0.0561 | 0.485 | -0.0507 | 0.113 | 0.101 | 0.111 | 0.257
23 | CC(C)CC(=O)Nc1n[nH]c2c1CN(C(=O)C1CCN(C)CC1)C2(C)C | -0.35 | 0.417 | – | -0.15 | -0.296 | 0.227 | -0.107 | -0.179 | 0.117 | 0.167 | 0.244
24 | COc1cccc2c1C(=O)c1c(O)c3c(c(O)c1C2=O)C[C@@](O)(C(C)=O)C[C@@H]3O[C@H]1C[C@H](N)[C@H](O)[C@H](C)O1 [Daunorubicin HCl (Daunomycin HCl)] | – | – | – | – | -0.245 | – | -0.431 | 0.068 | 0.915 | 0.693 | –
25 | CCn1c(-c2nonc2N)nc2c(C#CC(C)(C)O)ncc(OC[C@H]3CCCNC3)c21 | -0.513 | -0.292 | -0.0561 | 0.119 | -0.189 | -0.224 | 0.134 | 0.058 | 0.151 | 0.0699 | -0.0459
26 | C=CC(=O)Nc1ccc2ncnc(Nc3cccc(Br)c3)c2c1 | – | – | – | – | -0.268 | 0.234 | -0.724 | – | – | – | 0.467
27 | Cc1cc(C(=O)NOCCO)c(Nc2ccc(I)cc2F)n(C)c1=O | -0.0809 | 0.337 | 0.0992 | -0.257 | 0.108 | 0.0532 | -0.629 | 0.22 | 0.0922 | 0.224 | 0.448
28 | Nc1ncnc2c1c(-c1cnc3[nH]ccc3c1)nn2C1CCCC1 | -0.463 | 0.646 | 0.116 | – | -0.374 | 0.183 | -0.379 | -0.111 | 0.0862 | 0.128 | 0.258
29 | Cc1ccc(C(=O)N(CCCN)[C@@H](c2oc3cc(Cl)ccc3c(=O)c2Cc2ccccc2)C(C)C)cc1 | – | – | 0.176 | – | -0.278 | 0.473 | -0.378 | -0.131 | – | 0.169 | –
30 | CC(=O)Nc1cccc(-n2c(=O)n(C3CC3)c(=O)c3c(Nc4ccc(I)cc4F)n(C)c(=O)c(C)c32)c1 | 0.278 | 0.158 | -0.0489 | -0.226 | 0.0617 | -0.114 | -0.491 | 0.181 | 0.129 | 0.158 | 0.324
31 | O=C(NOC[C@H](O)CO)c1ccc(F)c(F)c1Nc1ccc(I)cc1F | 0.136 | 0.142 | 0.094 | -0.18 | -0.265 | -0.129 | -0.452 | 0.303 | 0.0484 | 0.228 | 0.42
32 | O=C(/C=C/c1cccc(S(=O)(=O)Nc2ccccc2)c1)NO [Belinostat (PXD101)] | -0.067 | 0.675 | 0.12 | -0.172 | -0.223 | 0.488 | -0.315 | -0.122 | 0.155 | 0.0869 | 0.484
33 | CN1CC[C@H](c2c(O)cc(O)c3c(=O)cc(-c4ccccc4Cl)oc23)[C@H](O)C1 [Flavopiridol hydrochloride] | – | – | – | -0.608 | -0.475 | 0.353 | -0.633 | -0.208 | 0.153 | 0.123 | 0.371
34 | COc1ccc(-c2ccc3c(N4CCOC[C@@H]4C)nc(N4CCOC[C@@H]4C)nc3n2)cc1CO | -0.0864 | -0.11 | 0.0766 | – | -0.297 | -0.151 | -0.211 | -0.189 | 0.13 | 0.178 | 0.166
